Assay [1] in a line: NCI Yeast Anticancer Drug Screen. Data for the rad50 strain (AID 155).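 Note: 0% = growth of vehicle-only cultures of the same strain.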 Particulars: S. cerevisiae rad50 strain growth inhibition, hits give high values. In short, it runs like this: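 Compounds were tested on a yeast strain with an engineered DNA damage repair alteration; the reported value is growth inhibition normalised to vehicle treatment.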
Assay [2] is described as follows: NCI Yeast Anticancer Drug Screen. Data for the mec2-1 strain (AID 157). Particulars: S. cerevisiae mec2-1 strain, hits give high values. In short, it runs like this: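 Each compound was tested on mec2-1 yeast, a strain altered in DNA damage repair or cell cycle control. Growth inhibition is reported relative to vehicle.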
Assay [3] in a line: NCI Yeast Anticancer Drug Screen. Data for the sgs1 mgt1 strain (AID 161).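 Note: 0% = growth of cultures given vehicle only.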 Particulars: S. cerevisiae sgs1 mgt1 strain, hits give high values. In outline:
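Mutant yeast exposed to compound; growth scored against vehicle-only wells.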

A short description of assay [4]: NCI Yeast Anticancer Drug Screen. Data for the cln2 rad14 strain (AID 165).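 Note: 0% = growth equal to vehicle treated cultures.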 Particulars: S. cerevisiae cln2 rad14 strain, hits give high values. In outline: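 Test compounds were added to cln2 rad14 yeast cultures; inhibition of growth was then determined by comparison with vehicle treatment.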
Assay [5] can be described thus: NCI Yeast Anticancer Drug Screen. Data for the bub3 strain (AID 167). Particulars: S. cerevisiae bub3 mutant strain, hits give high values. In short, it runs like this: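 Growth of a checkpoint-deficient yeast mutant is measured after compound exposure. Values represent inhibition relative to vehicle.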
Assay [6] in a line: NCI Yeast Anticancer Drug Screen. Data for the mlh1 rad18 strain (AID 175). Particulars: S. cerevisiae mlh1 rad18 strain growth inhibition, hits give high values. In short, it runs like this: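 Inhibition values reflect reduced growth of mutant yeast versus vehicle-treated controls following compound exposure; the mutations affect DNA damage repair.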
The mark [7] stands for this setting: at 5.0 µM (retest, dose inferred, filed as 0.5).
Where [8] appears, read: at 50.0 µM (retest, dose inferred, filed as 5.0).

Six molecules from PubChem BioAssay (NCI) can be followed below.

Compounds without any hit were thinned out: in the full panel of roughly 79,000, 15% have a hit. Unmarked numbers belong to inactive results. Activity calls are given as the source filed them. Cut-off read from the data, not from the text of the source: active = growth inhibition above about 70%; inactive = the rest.

On to `CC(C)(CN1CCCCC1)C(=O)/C=C/c1ccc(Cl)c(Cl)c1`, for which the growth inhibition is 60% in assay [1] (setting [7]); 97% (active) in assay [1] (setting [8]); 93.3% (active) in assay [1] (at 50.0 µM); 27% in assay [2] (setting [7]); 98% (active) in assay [2] (setting [8]); 94.7% (active) in assay [2] (at 50.0 µM). For the same molecule, the growth inhibition was 31% in assay [3] (setting [7]); 96% (active) in assay [3] (setting [8]); 93.2% (active) in assay [3] (at 50.0 µM); 28% in assay [4] (setting [7]); 96% (active) in assay [4] (setting [8]); 91.8% (active) in assay [4] (at 50.0 µM). Further, the growth inhibition in assay [5] (setting [7]) was 47%; in assay [5] (setting [8]), 96% (active); in assay [5] (at 50.0 µM), 92.9% (active); in assay [6] (setting [7]), 52%; in assay [6] (setting [8]) it was 97% (active); in assay [6] (at 50.0 µM) it was 92.7% (active).

Regarding `O=C(NCCCNCCNC(=O)c1cc(-c2ccccc2)nc2ccccc12)c1cc(-c2ccccc2)nc2ccccc12`, the growth inhibition is -22% in assay [1] (setting [7]); 93% (active) in assay [1] (setting [8]); 98.6% (active) in assay [1] (at 50.0 µM); -12% in assay [2] (setting [7]); 98% (active) in assay [2] (setting [8]); 99.2% (active) in assay [2] (at 50.0 µM). Also, the growth inhibition in assay [3] (setting [7]) is -4%; in assay [3] (setting [8]) it was 89% (active); in assay [3] (at 50.0 µM) it was 99.1% (active); in assay [4] (setting [7]), 28%; in assay [4] (setting [8]), 94% (active); in assay [4] (at 50.0 µM) it was 99.3% (active). Besides, the growth inhibition in assay [5] (setting [7]) was -23%; in assay [5] (setting [8]), 99% (active); in assay [5] (at 50.0 µM) it was 99.1% (active); in assay [6] (setting [7]), 5%; in assay [6] (setting [8]) it was 98% (active); in assay [6] (at 50.0 µM) it was 99.3% (active).

`COc1ccc([C@H]2c3cc4c(cc3OC(O)(CO)[C@H]2C(=O)O)OCO4)c(OC)c1` (stereo partly drawn) (tested in a mixture with another compound): the growth inhibition is 9% in assay [1] (setting [7]); 63% in assay [1] (setting [8]); 57% in assay [1] (at 50.0 µM); 15% in assay [2] (setting [7]); 48% in assay [2] (setting [8]); 48.4% in assay [2] (at 50.0 µM). The growth inhibition in assay [3] (setting [7]) is 0%; in assay [3] (setting [8]) it was 44%; in assay [3] (at 50.0 µM) it was 44.1%; in assay [4] (setting [7]) it was 0%; in assay [4] (setting [8]) it was 35%; in assay [4] (at 50.0 µM) it was 28%. Moreover, the growth inhibition in assay [5] (setting [7]) is -5%; in assay [5] (setting [8]), 76% (active); in assay [5] (at 50.0 µM) it was 54.5%; in assay [6] (setting [7]) it was 6%; in assay [6] (setting [8]), 86% (active); in assay [6] (at 50.0 µM), 80.5% (active).

As for `Cc1cccc(C)c1N1C(=O)C2Nc3ccccc3SC2C1=O` (stereo not drawn), the growth inhibition in assay [1] (setting [7]) is 7%; in assay [1] (setting [8]), 93% (active); in assay [1] (at 50.0 µM), 98.5% (active); in assay [2] (setting [7]), -1%; in assay [2] (setting [8]), 94% (active); in assay [2] (at 50.0 µM) it was 98.7% (active). Moreover, the growth inhibition in assay [3] (setting [7]) was 3%; in assay [3] (setting [8]), 96% (active); in assay [3] (at 50.0 µM), 98.4% (active); in assay [4] (setting [7]) it was 2%; in assay [4] (setting [8]) it was 90% (active); in assay [4] (at 50.0 µM), 95.8% (active). Also, the growth inhibition in assay [5] (setting [7]) was 1%; in assay [5] (setting [8]), 94% (active); in assay [5] (at 50.0 µM), 98.3% (active); in assay [6] (setting [7]), 11%; in assay [6] (setting [8]), 95% (active); in assay [6] (at 50.0 µM) it was 98.5% (active).

For `CCN(CC)CCOC(=O)c1ccc(N=Nc2cc(Cl)c(C)cc2O)cc1`, the growth inhibition is 26% in assay [1] (setting [7]); 98% (active) in assay [1] (setting [8]); 99.3% (active) in assay [1] (at 50.0 µM); 29% in assay [2] (setting [7]); 99% (active) in assay [2] (setting [8]); 99.2% (active) in assay [2] (at 50.0 µM). The growth inhibition in assay [3] (setting [7]) is 55%; in assay [3] (setting [8]), 99% (active); in assay [3] (at 50.0 µM), 95.2% (active); in assay [4] (setting [7]), 13%; in assay [4] (setting [8]), 98% (active); in assay [4] (at 50.0 µM) it was 99% (active). In addition, the growth inhibition in assay [5] (setting [7]) was 58%; in assay [5] (setting [8]), 99% (active); in assay [5] (at 50.0 µM), 99.1% (active); in assay [6] (setting [7]), 28%; in assay [6] (setting [8]), 99% (active); in assay [6] (at 50.0 µM), 99.1% (active).

Turning to `COc1ccc2c(c1)CCC1=C2C=C[P+]1(C)C`, the growth inhibition was -4% in assay [1] (setting [7]); 98% (active) in assay [1] (setting [8]); 99.5% (active) in assay [1] (at 50.0 µM); -5% in assay [2] (setting [7]); 96% (active) in assay [2] (setting [8]); 99.7% (active) in assay [2] (at 50.0 µM). Further, the growth inhibition was -1% in assay [3] (setting [7]); 100% (active) in assay [3] (setting [8]); 99.7% (active) in assay [3] (at 50.0 µM); 4% in assay [4] (setting [7]); 71% (active) in assay [4] (setting [8]); 94.6% (active) in assay [4] (at 50.0 µM). The growth inhibition in assay [5] (setting [7]) is -2%; in assay [5] (setting [8]), 97% (active); in assay [5] (at 50.0 µM), 99.7% (active); in assay [6] (setting [7]), -2%; in assay [6] (setting [8]), 99% (active); in assay [6] (at 50.0 µM), 99.5% (active).
